Compound activity: PubChem, National Center for Advancing Translational Sciences (NCATS)
TDP1 inh – qHTS Assay for Inhibitors of Tyrosyl-DNA Phosphodiesterase (TDP1) | Tyrosyl-DNA phosphodiesterase 1 (Homo sapiens), Q9NUW8 | actives 0.28% (n = 350,000) | Potency, µM (top dose mostly 130 µM), inactives show at the highest dose activity change, negative = inhibition, hits mostly inhibitors | recombinant TDP1, AlphaScreen DNA substrate cleavage; note: potency is the fitted concentration of half-maximal effect; % is set by controls: 0 for no effect and ±100 for the full control effect; nearly all actives have a fitted effect of over 40% in size
Target sequence (Q9NUW8 whole entry, looked up): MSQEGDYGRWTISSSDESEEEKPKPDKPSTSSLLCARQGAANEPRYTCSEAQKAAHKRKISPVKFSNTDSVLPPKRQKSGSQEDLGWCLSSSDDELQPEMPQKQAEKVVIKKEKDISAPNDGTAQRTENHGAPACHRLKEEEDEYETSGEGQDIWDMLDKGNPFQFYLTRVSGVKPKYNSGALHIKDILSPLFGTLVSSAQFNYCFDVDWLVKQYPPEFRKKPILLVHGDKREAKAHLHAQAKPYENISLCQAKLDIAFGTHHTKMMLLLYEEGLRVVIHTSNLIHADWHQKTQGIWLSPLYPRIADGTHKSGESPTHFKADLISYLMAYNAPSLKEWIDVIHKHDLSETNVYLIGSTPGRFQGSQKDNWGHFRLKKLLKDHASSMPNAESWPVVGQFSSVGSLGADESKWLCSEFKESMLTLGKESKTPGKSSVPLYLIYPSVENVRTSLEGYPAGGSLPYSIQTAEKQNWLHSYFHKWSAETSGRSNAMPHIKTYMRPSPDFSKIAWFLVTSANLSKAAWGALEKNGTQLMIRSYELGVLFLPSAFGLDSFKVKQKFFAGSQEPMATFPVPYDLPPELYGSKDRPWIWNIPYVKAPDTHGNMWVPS
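Compounds were preincubated with Tdp1 (1 nM final) for 15 min at room temperature before substrate (15 nM final) started a 5 min reaction; beads (10 ug/ml final) were then added for 10 min before AlphaScreen detection.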
uPA generation – qHTS for Inhibitors of Cell Surface uPA Generation; cell surface uPA generation assay, qHTS; Potency, µM (doses to about 38.3 µM), without a hit: at the highest dose activity change, negative = inhibition, usual class: inhibitors; actives 0.31% (n = 330,000); AID 540303, 2011; active = well fitted inhibition curve with a large enough effect; inconclusive = small, poorly fitted or top-dose-only effect; inactive = no such curve, though single readings can be large or run the other way; tested in mouse RAW 264.7 cells; note: potency is the fitted concentration of half-maximal effect; % is set by controls: 0 for no effect and ±100 for the full control effect; nearly all actives have a fitted effect of over 55% in size
TDP1 cell CPT – qHTS for Inhibitors of human tyrosyl-DNA phosphodiesterase 1 (TDP1): qHTS in cells in presence of CPT; actives 12% (n = 420,000); chicken DT40 Tdp1-/-;hTDP1 cells + 20 nM CPT, ATP luminescence, 48 h; Potency, µM (titrated, usually from 46.2 µM), inactives show top-dose activity change, negative = growth inhibition, most hits filed as inhibitors; note: potency is the fitted concentration of half-maximal effect; % is set by controls: 0 for no effect and ±100 for the full control effect; nearly all actives have a fitted effect of over 55% in size
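Cell growth measured by CellTiter-Glo luminescence after a minimum 48 h, 37 C compound exposure with 20 nM CPT in Tdp1-knockout DT40 cells stably expressing hTDP1, seeded 400/well; qHTS titration format.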
miR-21 reporter – qHTS Assay for Modulators of miRNAs and/orActivators of miR-21. HeLa miR-21 FLuc reporter, luciferase, 48 h. Potency, µM (top dose mostly 38.3 µM), for inactives: at the top dose activity change, positive = activation, usual class: activators. 340,000 tested, under 10 active. AID 2288, 2010;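 note: % of control where 0% means no effect; miR-21 action dims this reporter so a rising signal means less miR-21 action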
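Luminescence from a firefly luciferase reporter carrying a miR-21 binding site downstream, stably expressed under a CMV promoter in HeLa cells that make miR-21 endogenously, reports miRNA modulation after 48 h compound exposure up to approximately 40uM final.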
DT40 TDP1 no CPT – qHTS for Inhibitors of human tyrosyl-DNA phosphodiesterase 1 (TDP1): qHTS in cells in absence of CPT; DT40 Tdp1-/- hTDP1 cells, no CPT, ATP luminescence, 48 h; Potency, µM (doses to about 46.2 µM), without a hit: top-dose activity change, negative = growth inhibition, actives largely listed as inhibitors; actives 15% (n = 420,000); note: potency is the fitted concentration of half-maximal effect; % is set by controls: 0 for no effect and ±100 for the full control effect; nearly all actives have a fitted effect of over 55% in size
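No-CPT arm: Tdp1-/-;hTDP1 DT40 cells (400/well) plus compounds, incubated ≥48 hr at 37 °C. Readout CellTiter-Glo luminescence.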
* hit, by the source's call; ? = inconclusive; / = not tested or not shown; [ ] = another dose, or the depositor's remark. Only some compounds are listed: those with a hit (about 16% of all), similar ones and a draw of the others. Unless noted, calls come from the whole dose curve; as a rule, active = well fitted curve in the direction sought with a large enough effect; inconclusive = small, poorly fitted or top-dose-only effect, or another doubt; inactive = no such curve, though single readings can be large; an effect the other way counts as inactive or inconclusive.

SMILES	TDP1 inh	uPA generation	TDP1 cell CPT	miR-21 reporter	DT40 TDP1 no CPT
CC(=O)Nc1cccc(-c2cn3cccnc3n2)c1	4%	/	3%	-5%	2%
CC1CCN(S(=O)(=O)c2ccc3nc(N4CCN(c5ccc(F)cc5)CC4)ccc3c2)CC1	0%	/	-2%	-1%	-23%
COc1ccc(N2C(=O)c3cccc4cccc(c34)C2=O)cc1	2%	-1%	-4%	-3%	7%
Cc1ncc2c(c1CNC(=O)c1ccc3c(c1)OCO3)CCN(C(=O)c1ccc3ccccc3c1)C2	/	/	7%[9.04 µM]	/	-19%
Cc1cc(=O)nc2c3ccccc3n(CC(=O)NCCCN3CCCC3=O)n12	0%	-4%	9%	0%	26%
Fc1cccc(Cl)c1-c1nnc2ccc3ccccc3n12	5%	-21%	26µM*	-11%	10µM*
Cc1coc2c1C(=O)C(=O)c1c-2ccc2c(C)cccc12	6%	-12%	2.9µM*	-13%	4.6µM*
COc1cc([N+](=O)[O-])ccc1-c1ccc(/C=C2\C(=O)ON=C2c2ccccc2)o1	/	6%	12µM*	/	9.2µM*
O=C(c1ccccc1)C(Nc1cccc([N+](=O)[O-])c1)c1ccccc1 (centres undefined)	/	-7%	?	/	?
COc1cc2nc(N3CCCN(C)CC3)nc(NC3CCN(Cc4ccccc4)CC3)c2cc1OC	/	/	2.5µM*	/	4µM*
C[C@@H](NC(=O)CN1C(=O)c2ccccc2S1(=O)=O)c1ccccc1	5%	17%	7%	-3%	3%
Cc1cc(C)c2c(CN3CCN(C/C=C/c4ccccc4)CC3)cc(=O)oc2c1	8%	2%	29µM*	0%	?
CC(Oc1cccc(Cl)c1)c1ccnc2nc(/N=C/N(C)C)nn12 (centres undefined)	-1%	-7%	-3%	1%	-5%
O=C(NCCN1CCC(n2c(=O)[nH]c3ccccc32)CC1)c1ccccc1	/	/	-2%	/	-1%
CC(=O)NC1(c2cccc(F)c2)CCN(CC(=O)NC2CCCCC2)CC1	3%	-1%	-15%	0%	-12%
Fc1ccccc1/C=N/n1cc(-c2ccccc2)[nH]c1=S	8%	-1%	15µM*	-17%	8.2µM*
CCCN(C(=O)C(=O)Nc1ccc2nc3n(c(=O)c2c1)CCCCC3)c1ccc(OCC)cc1	-6%	-4%	13µM*	24%	13µM*
CC(=O)Nc1cccc(-c2cc(NC(C)=O)c3ncc(-c4cccc(C(C)=O)c4)n3c2)c1	/	/	23µM*	/	10µM*
O=C(CCCCCN1C(=O)c2ccccc2C1=O)Nc1ccccc1F	/	2%	13%	-3%	-51%
COC(=O)c1ccc(OCCOCCOc2cccc3ccc(C)nc23)cc1	1%	4%	?	7%	23µM*
Cc1cccc(NC(=O)c2oc3c(c2C)C(=O)CC(C)(C)C3)n1	5%	/	12µM*	-32%	5.2µM*
CCN1C(=NCCc2cccs2)N[C@@H](c2cccs2)C(C(=O)OC)=C1C	/	?	6.5µM*	13%	21µM*
CCOc1cc(Br)c(CC(=O)NC2CCCCCC2)cc1OCC	/	2%	?	8%	21µM*
CCNC(=S)N(CCc1c(C)[nH]c2ccc(C)cc12)Cc1cccs1	7%	5%	?	?	?
CCOc1ccc(C(c2c(NC(=O)c3ccco3)sc(C)c2C)N2CCOCC2)cc1 (centres undefined)	4%	-25%	23µM*	/	?
SMILES	TDP1 inh	uPA generation	TDP1 cell CPT	miR-21 reporter	DT40 TDP1 no CPT
CCOc1ccccc1Nc1sc(C(=O)c2ccccc2)c(N)c1C(=O)Nc1ccc(F)cc1	3%	/	?	11%	13µM*
CC(C)c1nc2cc(C(=O)NC(c3cccnc3)C(F)(F)F)ccc2o1 (centres undefined)	4%	1%	?	-4%	?
CCCCNC(=O)CSc1nc2cc3c(cc2c(=O)n1Cc1ccc(C(=O)NCCc2ccc(OC)c(OC)c2)cc1)OCO3	4%	/	12%	-4%	-7%
CC[C@@H](C)[C@@H]1CN([C@@H](C)CN2CCC[C@H]2CN2C(N)=NC[C@@H]2Cc2ccccc2)C(=N)N1CCCC1CCCC1	-7%	9%	?	/	?
CC(C)(C)c1ccc2c(c1)OC(C(=O)N/N=C\c1ccncc1)CO2 (centres undefined)	/	2%	?	5%	?
CC(=O)N(c1ccc2oc(=O)sc2c1)S(=O)(=O)c1ccccc1	10%	0%	?	-2%	10µM*
CC(C)(C)NC(=O)C(c1ccc(-c2ccccc2)cc1)n1c(=O)c(-c2cc3ccccc3[nH]2)nc2ccccc21 (centres undefined)	/	/	?	/	15µM*
CCCn1nc(C(=O)Nc2nnc(CC)s2)c2ccccc2c1=O	0%	-8%	47%	-5%	3%
CCCCn1c(N)c(N(CCC(C)C)C(=O)c2ccc(-c3ccc([N+](=O)[O-])cc3)o2)c(=O)[nH]c1=O	-3%	-2%	?	/	?
OCC(CO)(CO)N=Cc1cc(Br)ccc1O	1%	/	-8%	-5%	0%
O=C(CSc1nnc(-c2ccc(Cl)s2)o1)N1CCc2ccccc21	2%	/	/	-4%	/
Cc1cc(NC(=O)COC(=O)c2cc(S(=O)(=O)N(C)c3ccccc3)ccc2Cl)no1	1%	3%	-10%	5%	-3%
O=C(NCCc1ccc(Cl)cc1)c1ccc(CS(=O)(=O)Cc2ccccc2F)o1	-1%	/	?	25%	21µM*
Nn1cnnc1N/N=C/c1cccc(Cl)c1Cl	/	-14%	-12%	-8%	-25%
O=C(Nc1cccc(Cl)c1N1CCCCC1)c1ccc2c(c1)OCCO2	2%	17%	?	2%	21µM*
CC(=O)Nc1ccc(S(=O)(=O)NCCC(=O)N2CCC(Cc3ccccc3)CC2)cc1	2%	-6%	?	/	?
CN(Cc1cccnc1)Cc1cn(C)nc1-c1ccc(Oc2ccccc2)cc1	5%	4%	?	2%	18µM*
